Assay outcomes deposited in PubChem BioAssay by Broad Institute.
The list is not random: actives were taken first. Their share in the collection is about 2%.
ID4 SMM – binders of human ID4 protein, primary screen, biochemical, small molecule microarray, single point | 31,000 compounds, 1.2% hits | DNA-binding protein inhibitor ID-4 (Homo sapiens), P47928 | Flag-ID4 binding, fluorescence F/B | AID 624137, 2012 | calls only; call rule not given here;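 also: a binder raises fluorescence above local background on the spot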
Target sequence (P47928 whole entry, looked up): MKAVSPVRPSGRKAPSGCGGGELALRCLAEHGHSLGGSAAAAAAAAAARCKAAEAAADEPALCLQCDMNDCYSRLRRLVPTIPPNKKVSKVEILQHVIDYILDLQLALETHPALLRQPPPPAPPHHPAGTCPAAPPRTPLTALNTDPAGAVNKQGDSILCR
mut p53 react – mutant p53 pathway re-activators, primary screen, cell-based, SW480, luciferase, single point, HTS | SW480 PUMA-promoter luciferase, p53 mutant reactivation | activation, % at 9.98 µM | 28,000 compounds, 1.5% hits | AID 624151, 2012; in the data active = activation above about 52%; inconclusive = no clear call, values can overlap the other calls
STK33 kin inh – STK33 kinase inhibitors, primary screen, biochemical, luminescence, ADP-Glo, MBP substrate. 27,000 compounds, 0.44% hits. inhibition, % at 12.5 µM. Serine/threonine-protein kinase 33 (Homo sapiens), Q9BYT3. AID 2322, 2010; in the data active = inhibition above about 20%; inconclusive = no clear call, values can overlap the other calls
Numbers stand for hits; . = inactive; ? = inconclusive; / = no result shown; + = active, no number.

SMILES	ID4 SMM	mut p53 react	STK33 kin inh
O=C1O[C@@H](c2ccccc2)[C@@H](c2ccccc2)N2[C@@H](c3ccccc3OCCO)[C@]3(C(=O)Nc4ccc(C#CC5(O)CCCCCC5)cc43)[C@@H](C(=O)Nc3nc4ccccc4s3)[C@H]12	/	/	.
Cc1ccc2nc(SCc3nc4ccccc4n3C)[nH]c2c1	.	61.8	.
O=C(NCc1ccccn1)Nc1ccc(F)cc1F	.	.	.
COc1ccc(Cl)cc1N=C1NC(=O)CC(C(=O)Nc2ccccc2)S1 (centres undefined)	.	.	.
COc1cc(O)c2c(=O)cc(-c3cc(OC)c(OC)c(O)c3OC)oc2c1	/	.	.
c1ccc(Cn2c3ccccc3n3c(SCc4nc5ccccc5[nH]4)nnc23)cc1	.	.	.
COc1ccc(NC(=O)CNC(=O)c2ccco2)cc1	.	.	.
O=C(NCc1nc2ccccc2[nH]1)C1=C[C@H](c2ccccc2)C[C@H](OCCCCO)O1	.	/	/
O=C(c1ccc(F)cc1)C1CCN(CCn2c(=O)[nH]c3ccccc3c2=O)CC1	+	/	.
CN1CCN(NC(=O)CN2C(=O)S/C(=C/c3ccc(Cl)cc3)C2=O)CC1	.	.	/
CC(=O)c1ccc(NC(=O)Cn2cnc3c(sc4nc5c(cc43)COC(C)(C)C5)c2=O)cc1	.	73.5	.
O=C(COc1ccc(Cl)cc1Br)Nc1cccnc1	.	?	.
CC1CCN(C(=O)c2cc(Cl)ccc2Cl)CC1	/	/	.
CCc1ccc(CCC(=O)Nc2ccc(C)c(C)c2)o1	.	71	.
C[C@@H]1CC(=O)c2c(ccc3c2C(=O)c2cccc(O)c2C3=O)C1	.	/	.
O=C(COc1ccc(Cl)cc1Br)NCc1ccccn1	.	75.7	.
CNC[C@@H]1Oc2c(NC(=O)c3ccc(-c4nccs4)cc3)cccc2C(=O)N([C@H](C)CO)C[C@@H]1C	.	.	/
CCOC(=O)c1c(CSc2nc(C)cc(C)n2)nc2c3ccccc3ccn12	.	90.4	.
O=C(O)CCCCCCC(=O)Nc1ccc(C2OC(CSc3ccncc3)CC(c3ccccc3)O2)cc1 (centres undefined)	+	/	/
Cc1ccc(O)c(NC(=O)c2nc3ncccn3n2)c1	.	58	.
CC(=O)c1cccc(NC(=O)CSc2nc(-c3ccccc3)c(-c3ccccc3)o2)c1	.	.	.
C=C1C(=O)O[C@@H]2C[C@@]3(C)CC(=O)C=C(C)C3C[C@H]12 (some centres undefined)	/	/	.
COC(=O)Nc1nc2ccc(C(=O)c3ccccc3)cc2[nH]1	/	.	.
OCCCn1c(-c2ccc(Cl)cc2)cn2c3ccccc3nc12	+	.	.
CC(=O)Nc1ccc(NC(=O)CSc2nnc(-c3ccc(N)cc3)n2C)cc1	.	.	.
SMILES	ID4 SMM	mut p53 react	STK33 kin inh
COc1ccc(OC)c(NC(=O)CSc2nnc(-c3ccccc3)n2-c2ccccc2)c1	.	.	.
O=C(CSc1nnc(-c2ccco2)o1)Nc1cccc2ccccc12	.	.	.
Cc1ccc(-c2cc(-c3c(C)nn(C)c(=O)c3N)[nH]n2)cc1	.	86.1	/
C[C@@H]1CN([C@H](C)CO)C(=O)c2cc(NC(=O)c3ccncc3)ccc2O[C@@H](C)CCCCO[C@@H]1CN(C)C(=O)Nc1cccc2ccccc12	+	.	/
O=C(Cc1ccccc1)c1ccccc1C(=O)NCc1ccc(F)cc1	/	/	.
Cc1cccnc1NCC(O)COc1ccccc1 (centres undefined)	+	.	.
O=C(N[C@H](COC(=O)[C@H](Cc1ccccc1)NC(=O)c1ccccc1)Cc1ccccc1)c1ccccc1	.	/	.
CCn1c(SCC(=O)Nc2ccccc2C(F)(F)F)nnc1-c1cccc([N+](=O)[O-])c1	.	.	?
CNC[C@@H]1Oc2cc(C#Cc3ccccc3)ccc2S(=O)(=O)N([C@H](C)CO)C[C@H]1C	.	/	/
O=C(CC1NCCNC1=O)Nc1ccccc1[N+](=O)[O-] (centres undefined)	.	.	.
Cc1ccc(OCC(=O)Nc2cccc(-c3nnc(-c4ccccc4)o3)c2)cc1	.	119	.
Cc1cccc(OCC(=O)Nc2cccc(-c3nnc(-c4ccco4)o3)c2)c1C	.	?	.
Cc1nn2c(CN(C(=O)c3cccs3)c3ccccc3)nnc2c2ccccc12	.	.	.
CN1CCc2cccc3c2[C@H]1Cc1ccc(O)c(O)c1-3	.	/	24.0
CC(C)(C)NC(=O)CSc1ccc(Cl)cc1	/	/	.
Cc1ccc(OCC(=O)Nc2cccc(-c3nc4ccccc4[nH]3)c2)cc1	.	.	.
NCCNS(=O)(=O)c1cccc2cnccc12	/	/	44
COc1ccc(N2C(=O)CC(SCC(=O)Nc3c(C)cccc3C)C2=O)cc1 (centres undefined)	+	.	.
CNC[C@@H]1Oc2cc(C#Cc3cccnc3)ccc2S(=O)(=O)N([C@@H](C)CO)C[C@H]1C	+	.	/
CS(=O)(=O)N(CC(=O)Nc1ccccc1-c1ccccc1)c1ccc2c(c1)OCCO2	.	.	.
CC(C)(C)C(=O)CSc1nnc(-c2ccco2)o1	.	69.7	.
C=C1[C@]2(C)C[C@@H]3C(=C)[C@@]4(C=CC(=O)OC4(C)C)CC[C@@]3(C)[C@]13C(=O)O[C@H](C)[C@]3(O)C2=O	.	.	.
N#Cc1c(NC(=O)CSc2nnc3c(n2)[nH]c2ccccc23)sc2c1CCCC2	.	.	.
Cc1ccccc1-c1nc(SCC(=O)c2cccc([N+](=O)[O-])c2)n[nH]1	.	.	.
Cc1cccnc1NC(=O)C(C)Oc1ccccc1 (centres undefined)	.	.	.
SMILES	ID4 SMM	mut p53 react	STK33 kin inh
CCOC(=O)c1c(NC(=O)C23CCC(C)(C(=O)O2)C3(C)C)sc2c1CCCC2 (centres undefined)	.	.	.
CNC[C@@H]1Oc2cc(Br)ccc2S(=O)(=O)N([C@H](C)CO)C[C@H]1C	.	/	/
CNC[C@H]1Oc2ccc(NC(=O)c3ccncc3)cc2C(=O)N([C@H](C)CO)C[C@@H]1C	+	.	/
Cc1nn(Cc2cccc(C(=O)NCc3ccccn3)c2)c(C)c1Cl	.	.	.
O=C(Nc1ccccc1)c1ccc(NCc2cccnc2)c([N+](=O)[O-])c1	.	.	.
CCc1ccc(CCC(=O)Nc2ccc(I)cc2)o1	.	.	.
C[C@@H]1CCCCO[C@@H](CN(C)C(=O)Nc2ccccc2)[C@@H](C)CN([C@H](C)CO)C(=O)c2cc(NC(=O)c3ccncc3)ccc2O1	/	/	.
CCOc1c(S(=O)(=O)NCc2ccccn2)ccc(Cl)c1Cl	.	.	.
COCC1CC(c2ccccc2)OC(c2ccc(NC(=O)CCCCCCC(=O)O)cc2)O1 (centres undefined)	+	/	/
